# GRIN3A LBD mod: binders of NR3A ligand-binding domain, primary screen, biophysical, differential scanning fluorimetry, uHTS; NR3A LBD differential scanning fluorimetry, Tm shift; 0% = protein alone, 100% = glycine-bound protein; Glutamate receptor ionotropic, NMDA 3A (GRIN3A) ligand-binding domain; AID 1259313, 2017; 340,000 tested, 2.5% active; Tm shift relative to glycine control, % at 25 µM;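 active = melting temperature shift of at least 10% of the positive control shift, at one fixed dose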
# CSC inhib: cancer stem cell viability inhibitors, primary screen, luminescence | 300,000 tested, 1.1% active | AID 2717, 2010 | cancer stem cell-like cells viability | inhibition, % at 7.5 µM; in the data active = inhibition above about 75%; inconclusive = no clear call, values can overlap the other calls; tested in HMLE shEcad cells
# SKKanGAS inh: S. pyogenes SKKanGAS growth inhibitors in kanamycin, primary screen, streptokinase expression inhibitor project, SKKanGAS strain, BacTiter-Glo luminescence. inhibition, % at 7.5 µM. 6 h. 300,000 tested, 1.3% active;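 active = mean replicate score, as percent of positive control median, at least 50; inconclusive = mean below 50 but one replicate at or above 50; inactive = mean and every replicate below 50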;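 note: strain carries kanamycin resistance gene driven by streptokinase promoter and grows in 40 µg/ml kanamycin; loss of luminescence reflects streptokinase promoter inhibition or plain growth inhibition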
# Mdm2 MdmX PPI: inhibitors of human Mdm2-MdmX association, primary screen, cell-based, luminescence, split luciferase, SaOS-2, uHTS; Protein Mdm4 (Homo sapiens) + E3 ubiquitin-protein ligase Mdm2 (Homo sapiens), …; SaOS-2 split-luciferase Mdm2/MdmX complementation; inhibition, % at 8 µM; 330,000 tested, 3% active;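 active = inhibition of at least 50% at 8 µM in the primary screen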
# Beta cell apopt: inhibitors of cytokine-induced beta cell apoptosis, primary screen, luminescence; protection from apoptosis, % (test concentration not listed); 300,000 tested, 0.8% active; INS-1E cytokine-induced death, ATP luminescence, 48 h; percent of positive-control rescue, neutral wells zero;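 active = Every replicate reaches about 75%, or at least half do and their mean reaches it too, limit read from the data; inconclusive = At least half of replicates reach the limit but their mean does not; inactive = Under half of replicates reach the limit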;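 note: higher means more ATP so stronger rescue from cytokine killing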
# MPTP block: mitochondrial permeability transition pore inhibitors, primary screen, biochemical, isolated mouse mitochondria, absorbance. Ca2+ swelling absorbance, 30 min. inhibition, % at 10 µM. 360,000 tested, 1.4% active. AID 602449, 2012;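 active = inhibition of 50% or more, scaled per plate between neutral and stimulator controls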
# A number is an active result; . = inactive; ? = inconclusive; / = not tested or not shown. Sampled rows, rich in hits. Any-hit rate of the full collection: about 6.9%.
SMILES,GRIN3A LBD mod,CSC inhib,SKKanGAS inh,Mdm2 MdmX PPI,Beta cell apopt,MPTP block
Nc1[nH]c(=O)[nH]c(=O)c1N=Nc1cccc(Cl)c1,16,.,.,.,.,.
CCN1CCN(CCCOc2ccc(-c3ccccc3)cc2)CC1,.,125.2,.,.,.,/
CSc1ccc(/C=C(\NC(=O)c2ccco2)C(=O)N2CCCCC2)cc1,.,.,.,.,.,.
CCC(C)[C@H](NC(=O)Nc1ccccc1F)C(=O)OC (stereo partly drawn),.,.,.,.,.,.
CC(C)[C@@H](N)C(=O)N/N=C/c1ccc2nccnc2c1,11.0,.,.,.,/,.
CCOc1ccc(C(=O)COC(=O)CNC(=O)C2CCCCC2)cc1,.,.,/,.,.,.
Cc1ccccc1NS(=O)(=O)c1ccc(NC(=O)CSCc2ccc(Br)cc2)cc1,22,.,.,.,.,.
CCN1C/C(=C/c2ccc(N3CCOCC3)cc2)C(=O)/C(=C/c2ccc(N3CCOCC3)cc2)C1,.,103.5,.,/,.,.
COc1cccc2sc(Nc3nnc(-c4cccs4)o3)nc12,.,.,92,.,.,.
O=C(/C=C\c1ccccc1)NCC(=O)N/N=C/c1ccc(O)cc1O,.,104,.,.,.,.
COc1ccc(CCNCC(=O)Nc2ccc(C(=O)N3CCCCC3)cc2)cc1,19.7,.,.,.,.,.
CC(=O)N1N=C(c2ccc(Cl)cc2)CC1c1ccco1 (stereo not drawn),.,.,.,.,.,.
NS(=O)(=O)c1ccc(NC(=O)c2ccc(S(=O)(=O)N3CCc4ccccc43)cc2)cc1,.,.,.,.,.,.
CN(C)c1nc(SCCOC(=O)c2ccccc2)nc(N(C)C)n1,.,.,.,.,.,.
CC(=O)Nc1ccc(S(=O)(=O)Nc2nc3ccccc3nc2Nc2cccc(O)c2)cc1,19,.,.,.,.,.
Cc1ccc(-c2n[nH]c(=S)n2/N=C/c2sccc2C)cc1,15,.,.,.,.,.
COc1cc(/C=C2/C(=N)N3C=CSC3=NC2=O)ccc1OCCCOc1ccccc1C,18,.,.,.,.,.
CC(C)[C@H](NC(=O)N1c2ccccc2NC(=O)[C@@H]1C(C)C)C(=O)N1CCC(C(=O)O)CC1,.,.,.,.,.,.
COc1ccc(/C=N/Nc2nc(Nc3ccccc3)nc(N3CCCC3)n2)cc1,.,.,56,.,/,.
NS(=O)(=O)c1ccc2nc(NC(=O)c3ccc4ncsc4c3)sc2c1,29.7,.,.,.,.,.
CC(Oc1ccc(Cl)cc1Cl)c1nc(-c2ccc(NC(=O)c3ccco3)cc2)no1 (stereo not drawn),.,.,54.0,.,.,.
CC(C)c1ccc(C(=O)COC(=O)C(O)c2ccccc2)cc1 (stereo not drawn),.,.,/,.,.,.
CC1(C)Cc2c(sc(NC(=O)c3ccccc3)c2C(=O)O)CO1,10,.,.,.,.,.
Cc1ccc2c(c1)S/C(=C/c1ccc[n+](CCO)c1)N2C,.,.,.,.,99,.
CC1(C)CN(c2ccccc2)N(C(=O)c2ccc(C#N)cc2)C1=O,.,90.7,.,.,.,.
SMILES,GRIN3A LBD mod,CSC inhib,SKKanGAS inh,Mdm2 MdmX PPI,Beta cell apopt,MPTP block
O=C1/C(=C/c2cccnc2)CCC/C1=C\c1cccnc1,.,103.2,/,/,100.3,/
CCOc1ccccc1/C=N/Nc1ccnc(=O)[nH]1,.,.,.,.,.,.
O=C(Nc1ccccc1)Nc1ccc2c(c1)CCC2,11,.,.,.,.,.
Nc1nc2c(-c3ccc(Br)cc3)nnn2c2ccccc12,37,.,.,.,.,.
CNC(=O)Cn1nc(-c2ccc(C)cc2)c2ccccc2c1=O,.,.,.,.,.,.
Cc1ccc(NC(=O)CSc2nnc(NC(=O)C3CC3)s2)cc1,.,.,.,.,.,.
CC(=O)Nc1ccc(NC(=O)c2ccc(COc3ccccc3Br)o2)cc1,23,.,.,.,.,.
Cc1ccc(N=C(N)N=C(N)N)cc1,.,.,.,.,.,.
COC(=O)c1[nH]c2ccc(Br)cc2c1NC(=O)CN1CCCCC1CCO (stereo not drawn),.,.,.,.,.,.
C[C@H]1CNC(=O)c2c(C(=O)NC3CCN(C(=O)OC(C)(C)C)CC3)ncn21,/,/,/,/,/,.
Cc1cccc(OCC(=O)N(C)CC(=O)Nc2cccc(F)c2)c1C,.,.,/,.,.,.
O=C(CSc1nnc(SCc2ccc(Cl)cc2)s1)N/N=C/c1c[nH]c2ccccc12,23.8,.,.,/,.,.
COc1cc(CN2CCN(C(c3ccccc3)c3ccccc3)CC2)cc(OC)c1OC,.,.,.,.,.,.
O=C(CNC(=O)c1ccccc1F)OC(C(=O)Nc1cc(C(F)(F)F)ccc1Cl)c1ccccc1 (stereo not drawn),.,.,.,.,.,.
CCN1CCN(Cc2ccc(NC(=O)c3ccc(C)c(NC(=O)C[C@@H]4NC(=O)[C@H](Cc5ccccc5)NC4=O)c3)cc2C(F)(F)F)CC1,.,.,.,.,.,.
CCCc1c(C(=O)N/N=C/C(C)=C/c2ccco2)nnn1-c1nonc1N,16,.,.,.,.,.
CC1=CC(C)(C)N(S(=O)(=O)c2ccc(F)cc2)c2ccccc21,.,/,.,.,.,.
CC(C)(O)CCc1c(-c2ccc(O)cc2O)oc2c3c(cc(O)c2c1=O)OC(C)(C)C=C3,.,.,.,.,.,.
O=[N+]([O-])c1ccc(/C=C/C2=NN(c3ccccc3)C(c3ccco3)C2)o1 (stereo not drawn),198.8,/,.,/,/,.
CCOC(=O)c1ccc(NC(=O)c2nc[nH]c2C(=O)N[C@@H](CC(C)C)C(=O)OC(C)(C)C)cc1,.,.,.,.,.,.
CCc1nc(C(N)=O)c2[nH]c(=O)n(-c3ccccc3F)c2n1,.,.,.,.,.,.
CSc1cnn(Cc2ccccc2)c(=O)c1SCc1ccccc1,.,.,68,/,.,.
CCOc1ccc(C(=O)/C=C/c2cn(CN3CCN(C)CC3)c3ccccc23)cc1,32.1,99.9,/,.,.,.
O=C(NNC1=Nc2cc([N+](=O)[O-])ccc2OC1)c1ccccc1Cl,.,.,.,.,.,.
COc1ccccc1CC(=O)c1ccc(OCc2ccccc2)cc1,.,.,.,.,.,.
Nc1ccc2c(c1)C(=O)c1cc(Cl)c(Cl)cc1-2,41,/,/,/,/,.
Cc1ccc(NC2=CC(=O)CC(C)(C)C2)cc1Cl,.,.,.,.,.,.
COc1ccc2[nH]c(-c3ccccc3)cc2c1,12,.,.,.,.,.
